In PubChem BioAssay (NCI):
This is part of a sample that, as a whole, favours compounds with a hit. Of some 83,000 tested, about 20% had one in any assay.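 Method: cells in 96-well plates; compound added at one concentration; 48 h incubation; percent growth measured; values under 10 scored active.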 A number with no mark means an inactive call. Activity calls are given as the source filed them.

system: MDA-MB-468 breast; assay: NCI-60 one-dose screen, 48 h (100 = growth as untreated, 0 = no growth, -100 = all killed); conditions: 10 µM unless noted

SMILES	growth
c1ccc(-c2oc3ccccc3c2-c2ccccc2)cc1	97.9%
COc1ccc(S(=O)(=O)N(C(C)=O)c2ccccc2/C=C/c2cc[n+]([O-])cc2)cc1	10.8%
CN(C)c1ccc2nc3ccc(=[N+](C)C)c([N+](=O)[O-])c-3sc2c1	0.864% (active)
S=C1SCC(c2ccccc2)S1 (centres undefined)	99.6%
c1csc([C@@H]2C[C@@H]3Cc4ccc5ccccc5c4N2O3)c1	99.2%
Cc1cnc(N)nc1OCCNC(=O)c1cccc(-c2ccc(S(=O)(=O)Nc3ccc4c(c3)N(C(=O)C3CC3)CCC4)cc2)c1	36.8%
COc1ccc(/C=C/C(=O)c2ccc(B(O)O)cc2)cc1O	66.8%
Nc1ccc(F)cc1F	92.7%
Clc1cccc(/C=N/Nc2nc(N/N=C/c3cccc(Cl)c3)nc(N3CCCCC3)n2)c1	76.3%
O=C(Nc1cccc(NC(=O)Nc2cc(C(F)(F)F)ccc2Cl)c1)Nc1cc(C(F)(F)F)ccc1Cl	-8.33% (active)
CN(C)c1ccc(/C=C(\C#N)c2cc3ccccc3[nH]2)cc1	-3.07% (active)
Cc1noc(C)c1-c1cc(O)cc(C(O)c2ccccc2)c1 (centres undefined)	24.9%
COc1ccc(-c2cncnc2N)cc1OC	116%
CCOC(OCC)c1cnc2nc(NC(C)=O)[nH]c(=O)c2n1	109%
COc1ccn2c(C(C)=O)cc(C(=O)c3ccc4c(c3)Sc3ccccc3N4)c2c1	-4.11% (active)
COC(c1ccccc1)C(Br)C(=O)c1ccccc1 (centres undefined)	94.8%
CN1CCN(Cc2ccc(NC(=O)c3cncc(C#Cc4cnccc4C#N)c3)cc2C(F)(F)F)CC1	90.5%
Cc1cc(C)c(-c2c(C)cc(C)cc2CBr)c(CBr)c1	45.1%
CCOC(=O)c1c[nH]c2cc(OCC3CC3)c(OCC3CC3)cc2c1=O	107%
C=C1C(=O)O[C@H]2[C@H]1CC/C(COC(=O)NCc1ccc(Cn3c(=O)sn(-c4ccc(OC)cc4)c3=O)cc1)=C\CC[C@@]1(C)O[C@@H]21	17.9%

SMILES	growth
O=C(Nc1ccc(C2=NCCCN2)cc1)c1ccc(C(=O)Nc2ccc(C3=NCCCN3)cc2)nc1	102%
CCC1=CCC[C@@]2(C)CCC[C@@]3(C)CCCC(C)(C)[C@]1([O-])[O+]32	94.5%
Cc1ccc(/C=N\NC(=O)c2[nH]c3ccc(F)cc3c2-c2ccccc2)cc1	-14.5% (active)
O=C1Nc2ccccc2SC1C1SC(=S)N(Cc2ccccc2)C1=O (centres undefined)	31.4%
CCOC(=O)c1c(C)nc2c(c1N)CC(=O)N2Cc1cc(F)cc(Cl)c1	84.9%
CCS(=O)(=O)N1CCN(c2ccc(Nc3ncc(C(N)=O)c(NC4CC4)n3)cc2)CC1	42.2%
Cc1ccc(NS(=O)(=O)c2ccc3c(c2)C(=O)CC(c2ccc(C(=O)C(C)C)cc2)N3)cc1C (centres undefined)	-3.79% (active)
O=C1/C(=C/c2ccc([N+](=O)[O-])cc2)COc2ccc(O)c(O)c21	-90.9% (active)
CC(C)CSc1nc(N)nc2c1ncn2C1OC(CO)C(O)C1O (centres undefined)	96.5%
CCC(C)CC(CC)NCCN1CCN(C(CC)CC(C)CC)C1=S (centres undefined)	-43.6% (active)
CN(C)CCOc1nc2c3ccncc3cc(-c3cccc(Cl)c3)c2c2cnccc12	38.3%
CCOC(=O)Cc1csc2nc(-c3ccccc3)nn12	108%
COc1ccc2c(c1OC)CO[C@@H]2[C@H]1c2c(cc3c(c2OC)OCO3)CCN1S(=O)(=O)c1cn(C)cn1	17.4%
Cc1cccc(Oc2ccc(Nc3ncnc4ccc(NC(=O)CNCCO)cc34)cc2Cl)c1	-21.9% (active)
COc1cc(-c2csc(NC(=O)Nc3ccc(Cl)cc3)n2)cc(OC)c1OC	13.5%
COc1nc2ccccc2cc1/C=C1/C=C(c2ccccc2)NC1=O	29%
CCCCCCCCCCC(C)Br (centres undefined)	111%
COc1ccc(C2=NN(c3ccc(S(N)(=O)=O)cc3)C(c3ccc(Cl)cc3)C2)c(O)c1 (centres undefined)	61.7%
CCN(C(=O)N1CCN(c2cc3c(cc2F)c(=O)c(C(=O)O)cn3C2CC2)CC1)c1nc(-c2ccc(Cl)cc2)cs1	-2.66% (active)
